# Rango complex inh: prevents formation of the Rango-importin beta complex; Q14974; Rango CFP/YFP FRET sensor + importin beta, 45 min; Potency, µM (series often up to 92.2 µM), without a hit: at the highest dose inhibition of complex formation; hit rate 0.031% among 340,000; AID 540263; calls by dose curve;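 also: potency is read from the fitted curve at half-maximal effect; 0% = DMSO wells and 100% = buffer wells lacking importin beta; nearly all actives have a fitted effect of over 15% in size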
# Target sequence (Q14974 whole entry, looked up): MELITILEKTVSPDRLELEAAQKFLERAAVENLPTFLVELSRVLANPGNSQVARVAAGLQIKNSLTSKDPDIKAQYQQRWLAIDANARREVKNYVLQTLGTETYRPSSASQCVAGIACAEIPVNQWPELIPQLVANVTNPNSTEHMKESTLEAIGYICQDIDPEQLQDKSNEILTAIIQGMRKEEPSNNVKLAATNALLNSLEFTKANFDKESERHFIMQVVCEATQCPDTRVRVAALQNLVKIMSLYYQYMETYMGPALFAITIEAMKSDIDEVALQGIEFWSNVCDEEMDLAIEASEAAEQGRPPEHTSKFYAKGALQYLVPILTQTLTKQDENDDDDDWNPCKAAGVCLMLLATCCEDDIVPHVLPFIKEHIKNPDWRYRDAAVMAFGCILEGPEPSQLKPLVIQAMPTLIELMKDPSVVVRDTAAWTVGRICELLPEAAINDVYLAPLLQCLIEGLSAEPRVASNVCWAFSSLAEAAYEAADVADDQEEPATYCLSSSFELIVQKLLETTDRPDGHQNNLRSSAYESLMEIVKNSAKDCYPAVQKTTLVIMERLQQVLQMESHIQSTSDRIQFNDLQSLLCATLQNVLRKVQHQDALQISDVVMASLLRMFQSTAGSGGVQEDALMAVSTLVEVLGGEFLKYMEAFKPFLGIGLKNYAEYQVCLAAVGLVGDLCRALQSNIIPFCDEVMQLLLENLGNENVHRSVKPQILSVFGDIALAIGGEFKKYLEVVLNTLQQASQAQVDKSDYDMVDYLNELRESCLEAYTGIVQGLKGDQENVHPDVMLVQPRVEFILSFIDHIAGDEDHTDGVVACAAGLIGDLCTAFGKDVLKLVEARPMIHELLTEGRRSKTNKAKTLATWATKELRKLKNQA
#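 Inhibition scored from the CFP 486 nm/YFP 530 nm FRET ratio 45 min after adding 0.125 microM importin beta to 50 nM Rango biosensor preincubated 5 min with compound (room temperature, PBS with DTT, Tween-20, BSA). No-importin wells as positive control.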
# Rango dissoc inh: prevents RanGTP from dissociating the Rango-importin beta complex. hit rate 0.071% among 340,000. Biochemical FRET Rango-importin beta, RanGTP-induced dissociation. AID 540253. Potency, µM (top dose mostly 46.1 µM), inactives show at the highest dose activity change, negative = inhibition; calls by dose curve; also: potency is read from the fitted curve at half-maximal effect; % of control where 0% means no effect; nearly all actives have a fitted effect of over 45% in size
#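 Compounds sat 5 min at room temperature with 0.1 uM Rango biosensor plus 0.25 uM importin beta, then FRET pre-read. RanGTP-RCC1 (0.6 uM Ran, 2mM GTP, 0.2 uM RCC1) added for 45 min, and the CFP/YFP post-read measured blocked complex dissociation.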
# PLK1 PBD inh: blocks phosphopeptide binding to human PLK1 polo-box domain | Plk1 PBD binding of FITC phosphopeptide, fluorescence polarization | Potency, µM, inactives show max response, negative = inhibition, hits mostly inhibitors | hit rate 2.8% among 360,000; also: potency is read from the fitted curve at half-maximal effect; series mostly up to about 57 µM; % is scaled to controls: 0 for no effect and ±100 for the full control effect; nearly all actives have a fitted effect of over 65% in size
# PI5P4K alpha inh: PI5P4K alpha (human) kinase inhibition; P48426; AID 652105; hit rate 1.2% among 330,000; max response, %; PI5P4Kalpha enzyme, ADP-Glo luminescence, 60 min; active compounds read low; active = max response of -50% or lower; inconclusive = between -30% and -50%; inactive = -30% or higher; also: value at the top dose of about 77 µM; % is scaled to controls: 0 for no effect and ±100 for the full control effect
#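 PI5P4Kalpha ADP-Glo assay; 5 microM ATP final; 60 min RT reaction; HEPES pH 7.4/EGTA/CHAPS, 5% DMSO; controls lacking substrate or enzyme; luminescent end-point.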
# GCN5L2 inh: blocks human GCN5L2 histone acetyltransferase; hit rate 0.21% among 390,000; GCN5L2 HAT assay, ThioGlo1 CoA-SH fluorescence; Potency, µM (top dose mostly 58.9 µM), inactives show top-dose activity change, negative = inhibition, actives largely listed as inhibitors; Q92830; AID 504327; also: potency is read from the fitted curve at half-maximal effect; % is scaled to controls: 0 for no effect and ±100 for the full control effect
#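 qHTS, 1536-well. 20nM enzyme, pH 7.5 HEPES/EDTA/Tween-20 buffer; 15 min compound preinc., RT. Start: 75uM H3(1-25), 70uM AcCoA, 50uM ThioGlo1. Read Ex340/Em540 at t=0 (autofluorescence flag) and t=20 min.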
# VDR inh: vitamin D3 receptor (human) inhibition; P11473; VDR-SRC2-3 peptide fluorescence polarization, 2 h; Potency, µM, for inactives: max response, negative = inhibition, usual class: inhibitors; hit rate 0.93% among 400,000; AID 504847; also: potency is read from the fitted curve at half-maximal effect; % is scaled to controls: 0 for no effect and ±100 for the full control effect
#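 Fluorescence polarization assay measuring small-molecule disruption of VDR binding to the coregulator peptide SRC2-3. Compounds were pin-transferred (23 nl) into the reagent mix and incubated 2 h at room temperature before reading.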
# The depositor's hits bear a star; ? = inconclusive; . = no result given. Hits are enriched below; roughly 3.6% of the tested compounds scored in any of these assays. Unless noted, calls follow the shape of the dose curve; as a rule, active = well fitted curve in the direction sought with a large enough effect; inconclusive = small, poorly fitted or top-dose-only effect, or another doubt; inactive = no such curve, though single readings can be large; an effect the other way counts as inactive or inconclusive.
SMILES,Rango complex inh,Rango dissoc inh,PLK1 PBD inh,PI5P4K alpha inh,GCN5L2 inh,VDR inh
O=C(CCC(=O)c1ccc(Cl)s1)Nc1ncccc1O,-3%,-8%,-15%,?,0%,-19%
CC(C)c1ccc(NC(=O)c2ccc(=O)n(Cc3ccccc3)c2)cc1,.,.,.,.,-4%,9%
O=C(Nc1ccc(Nc2ccncc2)cc1)c1ccc([N+](=O)[O-])cc1,4%,29%,0%,1,-5%,-16%
CCS(=O)(=O)C1=NSC2=NC(=O)/C(=C\c3ccc(OC(=O)c4ccco4)c(OC)c3)C(=N)N21,?,?,?,-66*,-5%,-25%
COc1ccccc1CN1C(=O)CNC1=S,2%,8%,-5%,0,22%,4%
O=C(COC(=O)CCN1C(=O)/C(=C\C=C\c2ccccc2)SC1=S)Nc1cc(F)ccc1F,0%,3%,-23%,-51*,-10%,11%
C[C@H]1CN([C@@H](C)CO)C(=O)CCCn2nncc2CO[C@@H]1CN(C)C(=O)Nc1ccc2c(c1)OCO2,.,.,5.3µM*,5,.,.
Cc1ccccc1CCNC(=O)C1CCC(=O)N(CCc2cccc(F)c2)C1 (stereo unspecified),-1%,-4%,30µM*,-4,-18%,1%
O=C(O)CCn1cc(/C=C\C(=O)c2ccc(Cl)cc2)c(-c2cccc(Br)c2)n1,2%,-9%,24µM*,-15,33%,50µM*
Cc1cccc(N/C=C(\[N+](=O)[O-])S(=O)(=O)c2ccccc2)c1,0%,2%,27µM*,1,-8%,-26%
Cc1noc(NS(=O)(=O)c2ccc(NC(=O)CSc3ncccn3)cc2)c1C,0%,11%,-11%,-7,-3%,-17%
CC(C)CC(=O)N1CCN(C(=O)c2ccco2)CC1,-3%,-11%,-5%,-5,-1%,-14%
COc1cccc(Cn2c(CNC(=O)CCc3ccccc3)nc3cccnc32)c1,.,.,.,.,-4%,0%
Fc1ccc(C2=CC(c3ccc(Br)o3)n3ncnc3N2)cc1 (stereo unspecified),?,?,11µM*,?,?,?
Cc1ccc(S(=O)(=O)NNc2c3ccccc3nc3ccc(Cl)cc23)cc1,.,.,-12%,-3,.,.
COC(=O)N1CCCc2cc(S(=O)(=O)NCc3ccccc3)ccc21,.,.,.,.,-8%,14%
N#Cc1c(-c2cccc(Br)c2)cc(-c2ccco2)[nH]c1=O,?,?,13µM*,-62*,-24%,4%
COc1cc(-c2cc(C(=O)Nc3cc(S(=O)(=O)N4CCOCC4)ccc3C)c3ccccc3n2)cc(OC)c1OC,?,-11%,-5%,-4,?,-16%
NC(=O)c1c(NC(=O)COC(=O)c2ccc(O)c(Cl)c2)sc2c1CCCC2,3%,-9%,?,-55*,-15%,-4%
COc1cccc(CNC(=O)c2ccc(CN3CC(=O)N4CCCCC4C3=O)cc2)c1 (stereo unspecified),.,.,.,.,-2%,1%
COc1ccc(/C=C(\C#N)c2nc3ccc(C)cc3[nH]2)cc1Oc1ccc(C(F)(F)F)cc1[N+](=O)[O-],?,-4%,-7%,-10,2.8µM*,-13%
COc1ccc(/C=C2\SC(=N)N(c3nccs3)C2=O)cc1OC,?,?,-17%,-23,-20%,-26%
O=S(=O)(c1ccc2ccccc2c1)N1CCOCC1,-1%,7%,-5%,-8,-3%,-24%
CCC(=O)C1=C(c2ccc(OC)c(OC)c2)N(C(=O)CC)n2c(CC)nnc2S1,.,.,.,.,1%,9%
O=C1Nc2ccccc2C1=Nc1ccc(F)cc1,1%,-7%,0%,-3,2%,?
SMILES,Rango complex inh,Rango dissoc inh,PLK1 PBD inh,PI5P4K alpha inh,GCN5L2 inh,VDR inh
O=C(COC(=O)c1ccccc1C(=O)c1ccccc1)NCc1ccc(F)cc1,-1%,2%,24µM*,-7,-6%,?
Cc1nc2sc(C(=O)Nc3ccc(F)cc3)c(N)c2c(-c2ccc(Br)cc2)c1C(=O)Nc1ccc(Cl)cc1,.,.,.,.,?,-29%
Brc1ccc2nc(-c3ccco3)c(Cc3ccccc3)n2c1,.,.,-29%,?,.,.
COc1cc(Cn2c(=O)sc3ccccc32)ccc1OCCC(C)C,.,.,.,.,-7%,1%
CC(NC(=O)c1ccc(S(=O)(=O)C(F)F)cc1)c1ccccc1 (stereo unspecified),0%,13%,24µM*,-12,1%,-21%
O=C(CCC1CCCC1)N1CCN(C(=O)c2ccco2)CC1,0%,1%,24µM*,4,-1%,-6%
CCC(C(=O)NCCc1ccc(OC)c(OC)c1)n1nc(C)c2sc3ccccc3c2c1=O (stereo unspecified),.,.,.,.,-5%,-4%
COc1ccccc1N1CCN(C(=O)COc2ccc(Cl)cc2Br)CC1,-4%,5%,0%,17,-6%,-13%
C=Cc1c(C)/c2[n-]/c1=C\c1[n-]c(c(CC)c1C)/C=c1\[n-]c3c(c1C)C(=O)C(C(=O)[O-])C=3c1[n-]c(c(C)c1CCC(=O)[O-])\C=2.[Cu].[Na+].[Na+] (stereo unspecified),.,.,.,.,2.5µM*,32µM*
Cc1cc(C)c2c(=N)c3ccccc3n(CCCCCCCCn3c4ccccc4c(=N)c4c(C)cc(C)nc43)c2n1,0%,?,-8%,-67*,.,25%
COc1cc(C(=O)Oc2ccc(Br)cc2C(=S)N2CCOCC2)cc(OC)c1OC,3%,4%,17µM*,-27,-14%,?
CCOc1ccc(N2C(=O)C(CC(=O)Nc3ccc(F)cc3)N(Cc3ccccn3)C2=S)cc1 (stereo unspecified),-5%,-1%,-5%,-20,-11%,-20%
O=C(NCc1ccc(Cl)cc1)c1cccnc1,?,-1%,24µM*,-13,3%,3%
Cc1cccc(N2CCN(S(=O)(=O)c3c(C(=O)N4CCC(C)CC4)c(C)n(C)c3C)CC2)c1C,.,.,.,.,-6%,3%
COc1ccc(C(=O)/C=C2\C(=O)Nc3ccc(Br)cc32)cc1,0%,-2%,?,2,.,?
Cc1ccc(-c2nnn(CC(=O)N(CCO)C(C(=O)NC3CCCCC3)c3ccncc3)n2)o1 (stereo unspecified),2%,-17%,34µM*,-4,-1%,-17%
CCOc1c(Cl)cc(Cl)cc1CNCCSc1nnnn1C,.,.,.,.,-5%,23%
O=C(/C=C/c1ccco1)Nc1ccc(F)cc1,.,.,.,.,-5%,0%
COc1ccc(C(c2nnnn2CC2CCCO2)N2CCN(c3ccc(F)cc3)CC2)cc1 (stereo unspecified),-3%,2%,24µM*,-12,-4%,-3%
CN=C1C=CC(=C(c2ccc(N(C)C)cc2)c2ccc(N(C)C)cc2)C=C1,.,.,.,.,-23%,40µM*
CC1(C)Cc2c(c(-c3ccco3)nc3sc4c(NCCCO)ncnc4c23)CO1,-2%,-3%,-16%,1,-3%,-21%
N#Cc1c(-c2ccc(Cl)cc2)cc(-c2ccccc2)nc1SCC(=O)O,?,-23%,?,-8,-1%,?
